Bm FixLJ act – activators of Burkholderia fixLJ two-component system, primary screen, B. multivorans, GFP reporter. B. multivorans fixK-promoter GFP reporter, 18 h; hits give high values. z-score (test concentration not listed). 29,000 tested, 0.3% active. AID 1918990, 2023;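 active = replicate mean overnight rise in green fluorescent reporter signal, 3 or more SD over negative controls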
Hits are given with their value; - = inactive. The sample as a whole holds a higher share of hits than the screen did.

SMILES	Bm FixLJ act
Cc1ccccc1-n1c(/C=C/c2c(C)[nH]c3ccccc23)nc2ccccc2c1=O	-
CN1CCN(C(=O)COc2ccccc2Cl)C2CS(=O)(=O)CC21 (configuration not stated)	-
CCc1nn2c(=O)cc(CN3CC4COC[C@]4(C(=O)O)C3)nc2s1 (some centres not stated)	-
COc1cccc(-n2c(/C=C\c3ccc(Cl)cc3)nc3ccccc3c2=O)c1	-
Cc1ccccc1-n1c(/C=C/c2ccc(N(C)C)cc2)nc2ccccc2c1=O	21.1
